Source: PubChem
Hits are enriched below; roughly 3.6% of the tested compounds scored in any of these assays.
mHTT CaM bind: mHTT-calmodulin interaction abrogation; AlphaScreen His-mHTT/GST-CaM binding, luminescence; inhibition, % at 15 µM; 190,000 compounds, 3.6% hits;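 further: 0% = both proteins with DMSO and 100% = one protein alone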
Pf apPOL block: Pf-apPOL DNA polymerase inhibition | Recombinant Pf-apPOL, molecular beacon fluorescence, 1.5 h | inhibition, % at 10 µM | 210,000 compounds, 0.25% hits
Active calls of the source: *; nt = no result given. No stated cut-off is given here; in the data, active means inhibition above about 50%; inactive means the rest.

SMILES | mHTT CaM bind | Pf apPOL block
Cc1cccc(COC[C@H](CC(C)C)N2CCN(C(=O)c3ccc(C(C)(C)C)cc3)CCC2=O)c1 | -15 | -4
Cn1c(=O)c(N2CCN(C(=O)COc3ccc(Cl)cc3)CC2)nc2ccncc21 | 20 | 6
OC(C#CC(O)(c1ccccc1)c1ccccc1)c1cccnc1 (stereo not given) | -6 | -15
Cn1ccc2c(cc(C(=O)NCc3cccc(Br)c3)n2C)c1=O | -5 | -1
CN(C)C(=O)c1cccc2c1CCN2C(=O)c1ccccc1 | -6 | -2
COc1ccc(N(CC(=O)N2CCCCC2)S(=O)(=O)c2ccccc2[N+](=O)[O-])c(OC)c1 | 23 | -1
O=C(Cc1csc(NC(=O)c2ccc[nH]c2=O)n1)NCc1cccs1 | 64* | -5
COc1ccccc1C(=O)N1CCCC(c2ccnc(-c3cccc(F)c3)n2)C1 (stereo not given) | 51* | -4
Cc1cccc(N2COc3ccc(Br)cc3C2)c1 | 99* | -3
COc1ccc(C2Oc3c(cc(Br)cc3OC)C=C2[N+](=O)[O-])cc1OC (stereo not given) | 72* | -3
CC(Oc1ccc(Cl)cc1Cl)C(=O)NC1CC(C)(C)NC(C)(C)C1 (stereo not given) | -1 | -5
COc1ccc(/C=C2\C(=O)Nc3ccc(Br)cc32)cc1 | 48 | -3
CC1(C)CC(=O)C2=C(C1)OC(N)=C(C#N)C2c1ccc(Br)cc1 (stereo not given) | 4 | -5
O=C(NCc1ccco1)C1CCCN(S(=O)(=O)N2CCCCCC2)C1 (stereo not given) | -2 | -10
COc1ccccc1/C=C1\C(=O)NN(c2ccccc2)C1=O | -1 | -4
NC(=NO)c1cnccc1C(F)(F)F | nt | -6
Cc1[nH]nc(-c2ccc(OC(C)C)cc2O)c1Oc1ccccc1 | 67* | 7
CCOc1ccc(/C=C2\N=C(c3ccc(OC)c([N+](=O)[O-])c3)OC2=O)cc1 | 7 | 5
CN(C)c1ccc(/C=C2\N=C(c3cccc([N+](=O)[O-])c3)OC2=O)cc1 | -1 | 97*
O=C1CCC[C@@H]2[C@@H](Cc3ccccc3)[C@@H](Nc3ccccc3)C[C@@H]3CCN1[C@@H]32 | 70* | -5
OC(C#CC(O)(c1ccccc1)c1ccccc1)(c1ccccc1)c1ccccc1 | nt | -12
COc1ccc(OC)c(NC(=O)c2c(NCc3ccccn3)sc3c2CCCC3)c1 | 59* | -18
CN(CCc1ccccn1)C(=O)c1ccccc1F | 0 | -2
CCn1cnc2cc(NCc3ccc(N(C)C)cc3)ccc21 | 14 | -5
COc1ccc(-c2ccccc2)cc1NCc1ccccn1 | 72* | -12
SMILES | mHTT CaM bind | Pf apPOL block
O=C(Nc1ccc(F)c(Cl)c1)N1CCC(n2c(-c3ccco3)nc3cccnc32)C1 (stereo not given) | -3 | 1
COC(=O)c1ccc2c(=O)n(-c3cc(F)cc(F)c3)c(N3CCSC3)nc2c1 | -12 | 1
COc1ccc(C2CC(c3ccc(-c4ccccc4)cc3)Nc3nnnn32)cc1 (stereo not given) | 64* | -7
O=C(Cn1ccnc1)N1CCCCC1c1nc(-c2ccncc2)no1 (stereo not given) | 5 | 0
CCC(=O)N1CCCC(c2ccnc(Nc3cccc(C)c3)n2)C1 (stereo not given) | 57* | -5
CCOc1ccc(S(=O)(=O)N=C2C=CC(=O)c3ccccc32)cc1 | 72* | -4
Cc1ccc(CCN2CC(C(=O)N3CCNc4ccccc4C3)CC2=O)cc1 (stereo not given) | -5 | -5
Cc1cc(NS(=O)(=O)c2ccc(NC(=O)C3CC3)cc2)nc(C)n1 | -3 | -5
O=C(Nc1c2c(nn1-c1ccc(Cl)cc1)CS(=O)(=O)C2)c1cccc([N+](=O)[O-])c1 | 1 | 1
O=C(Cc1ccccc1F)N1CCCn2nc(-c3ccc(Cl)cc3)cc2C1 | 30 | -16
Cn1nc(C(=O)NCc2ccccc2)c2c1CCN(C(=O)Cc1ccc(F)cc1)C2 | 78* | -6
CCOC(=O)N1CCc2nn(CC(=O)Nc3ccc(C(C)C)cc3)c(=O)cc2C1 | 10 | -7
O=C(Nc1nc(-c2cc([N+](=O)[O-])cs2)cs1)C1=COCCO1 | -5 | -3
Nc1ccccc1NC(=O)c1ccc(C(F)(F)F)cc1 | -1 | 4
COc1cc(C2Nc3ccccc3NC3=C2C(=O)CC(c2ccc(C)cc2)C3)cc(Cl)c1O (stereo not given) | 62* | 13
Cc1ccc2nc(-c3cccc([N+](=O)[O-])c3)[nH]c2c1 | 12 | -3
COc1ccccc1CNC(=O)c1c(O)c2cccnc2[nH]c1=O | -9 | 0
Cc1c(Cl)c(=O)[nH]c2ccccc12 | nt | -8
COc1ccc(-c2nc3cc(C(C)(C)C)ccc3o2)cc1O | 61* | 4
CCN1C(=O)/C(=C\c2nc3ccccc3c(=O)n2-c2ccccc2[N+](=O)[O-])c2ccccc21 | 56* | -2
Cc1ccc(CN2C(=O)C(=O)c3cc(Cl)ccc32)cc1 | 62* | -7
Cc1ccccc1CNC(=O)c1csc(-c2cn(C)c3ncccc23)n1 | 72* | -1
